Compounds without any hit were thinned out: in the full panel of roughly 83,000, 20% have a hit.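 How to read the values: 0–100, growth inhibition (40 = 60% inhibited); 0, no net growth; -100 to 0, cell death (-40 = 40% of starting cells died; -100 = all dead).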 Activity calls are given as the source filed them. Rule for the calls: active = growth percent below 10; inactive = the rest.

This test deals with HCT-116 colon. The test can be described thus: NCI-60 one-dose screen, 48 h (100 = growth as untreated, 0 = no growth, -100 = all killed). Particulars: 10 µM unless noted.
Turning to `O=[N+]([O-])c1ccc(Sc2nc(Cl)nc(NC3CCCC3)n2)cc1`, the growth was -94.3% [100 µM] (active).
With `Cc1c(C(N)=O)sc2ncn(CC(=O)NN=C3CCCCC3)c(=O)c12`, the growth was 95.1% (inactive).
For `CC1=C(O)C(=O)CC1` the value was 105% (inactive).
For `CCOC(=O)C1C(=O)C=C(c2cc(OC)c(OC)c(OC)c2)CC1c1sc(N(C)Cc2ccccc2)nc1Cl` (stereo not given) the value was 72.6% (inactive).
For `COc1cc(C2CC(c3ccccc3)=NN2C=O)ccc1Oc1nc2c(c(=O)n(C)c(=O)n2C)n1C` (stereo not given) the value was 79.9% (inactive); for `O/N=C1\c2ccccc2-c2ccc(Br)cc21`, 114% (inactive).
For the compound `COc1ccc2c(c1)OC1=C(C(=O)OC1)C2c1cc(OC)c2c(c1)OCCO2` (stereo not given), the growth was 4.09% (active).
The value for `CN1CCC2(CC1)N=C(SCC(=O)Nc1cnc3ccccc3c1)C(c1ccc(Br)cc1)=N2` was -90.7% (active); that for `Clc1ccc(C2=NN[C@H](c3cn(-c4ccccc4)nc3-c3ccccc3)C2)cc1` was 0.0078% (active).
Take `COc1cc(C)c(Cl)cc1C1=NN(c2ccc(S(N)(=O)=O)cc2)C(/C=C/c2ccccc2)C1` (stereo not given): the growth was 11.5% (inactive).
For `Clc1ccc(-c2cnc3nonc3n2)s1`, the growth is 67% (inactive).
For `CN1C(=O)NC(Cc2c[nH]c3c(Cl)cccc23)C1=O` (stereo not given) the value was 108% (inactive).
The value for `COc1ccc(C(=O)N2N=C(c3ccc(F)cc3)CC2c2cn(-c3ccccc3)nc2-c2ccccc2)cc1` (stereo not given) was 7.49% (active).
For the compound `CN(C)c1ccc(C2(Cl)c3ccccc3N(C)c3ccccc32)cc1`, the growth is 5.46% (active).
The value for `CC(=O)c1ccc(Br)c([N+](=O)[O-])c1` was 96.9% (inactive).

The values above are taken from PubChem BioAssay (NCI).
